# Experimental data as given in PubChem BioAssay (NCATS).
# Results filed as inconclusive are left out. A call without a number means that no potency is given here. Activity calls are given as the source filed them. The call rests on the fitted dose curve; in most records, active means well fitted inhibition curve with a large enough effect; inconclusive means small, poorly fitted or top-dose-only effect; inactive means flat fitted curve, though single readings scatter.
# Key:
# Experiment in all cases: qHTS profiling for inhibitors of Plasmodium falciparum proliferation (AID 504749); further: nearly all actives have a fitted effect of over 60% in size
# Conditions in all cases: P. falciparum in erythrocytes, SYBR Green DNA, 72 h; series mostly up to 28.7 µM
# CP335 = test system: CP335
# Summary of the method: (§1)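 In a 72 h erythrocytic culture (37 C, humidified, 5% CO2) at 2.5% hematocrit and 0.3% starting parasitemia, compounds were tested; SYBR Green I in detergent lysis buffer stained parasite DNA overnight.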
# DFO2036 = test system: DFO2036
# Summary of the method: as §1
# DIV14 = test system: DIV14
# Summary of the method: as §1
# DIV17 = test system: DIV17
# Summary of the method: as §1
# DIV30 = test system: DIV30
# Summary of the method: as §1
# Dd2 = test system: Dd2
# Summary of the method: as §1
# ECU = test system: ECU
# Summary of the method: as §1
# FAB9 = test system: FAB9
# Summary of the method: as §1
# GB4 = test system: GB4
# Summary of the method: as §1
# HB3 = test system: HB3
# Summary of the method: as §1
# ICS = test system: ICS
# Summary of the method: as §1
# JCK = test system: JCK
# Summary of the method: as §1
# N140 = test system: N140
# Summary of the method: as §1
# P93_24 = test system: P93_24
# Summary of the method: as §1
# P94_40 = test system: P94_40
# Summary of the method: as §1
# PAD = test system: PAD
# Summary of the method: as §1
# PC15 = test system: PC15
# Summary of the method: as §1
# PC49 = test system: PC49
# Summary of the method: as §1
# SC27B = test system: SC27B
# Summary of the method: as §1
# PC26 = test system: PC26
# Summary of the method: as §1
# Potency means the concentration at half of the fitted maximal effect.
Structure (SMILES),Potency (CP335),Potency (DFO2036),Potency (DIV14),Potency (DIV17),Potency (DIV30),Potency (Dd2),Potency (ECU),Potency (FAB9),Potency (GB4),Potency (HB3),Potency (ICS),Potency (JCK),Potency (N140),Potency (P93_24),Potency (P94_40),Potency (PAD),Potency (PC15),Potency (PC49),Potency (SC27B),Potency (PC26)
c1ccc2[nH]c(-c3cscn3)nc2c1,inactive,inactive,inactive,inactive,inactive,inactive,inactive,inactive,inactive,inactive,inactive,inactive,inactive,inactive,inactive,inactive,inactive,inactive,inactive,–
Nc1ccn([C@@H]2O[C@H](CO)[C@@H](O)C2O)c(=O)n1 (stereo not given in full),inactive,inactive,inactive,inactive,–,inactive,inactive,inactive,inactive,inactive,inactive,inactive,inactive,inactive,inactive,inactive,inactive,inactive,inactive,–
COc1cc(OC)c(C(=O)CCCN2CCCC2)c(OC)c1,inactive,inactive,inactive,–,inactive,inactive,inactive,inactive,inactive,inactive,inactive,inactive,inactive,inactive,inactive,inactive,inactive,inactive,inactive,inactive
CN(c1nccc(=O)[nH]1)C1CCN(c2nc3ccccc3n2Cc2ccc(F)cc2)CC1,inactive,inactive,–,–,–,–,–,inactive,–,inactive,10 µM (active),inactive,–,inactive,–,inactive,–,inactive,inactive,–
Cc1nc2n(c(=O)c1CCN1CCC(c3noc4cc(F)ccc34)CC1)CCCC2,–,inactive,–,inactive,inactive,inactive,inactive,inactive,inactive,inactive,12.6 µM (active),inactive,inactive,inactive,inactive,inactive,inactive,inactive,inactive,inactive
Cc1nc(Nc2ncc(C(=O)Nc3c(C)cccc3Cl)s2)cc(N2CCN(CCO)CC2)n1,inactive,inactive,–,13.5 µM (active),13.5 µM (active),–,–,inactive,15.1 µM (active),–,7.08 µM (active),inactive,14.1 µM (active),–,–,–,–,–,–,–
CCC[C@@H]1C[C@@H](C(=O)N[C@@H]([C@H]2O[C@H](SC)[C@H](O)[C@@H](O)[C@H]2O)[C@@H](C)O)N(C)C1,–,–,–,–,–,0.0089 µM (active),–,inactive,–,–,–,inactive,–,–,–,inactive,inactive,inactive,–,–
Cc1c(C(=O)NN2CCCCC2)nn(-c2ccc(Cl)cc2Cl)c1-c1ccc(Cl)cc1,–,–,13.5 µM (active),13.5 µM (active),12 µM (active),–,–,–,–,–,11.2 µM (active),inactive,8.91 µM (active),10 µM (active),11.2 µM (active),–,–,–,10 µM (active),16.9 µM (active)
COc1ccc2cc([C@H](C)C(=O)O)ccc2c1,–,inactive,inactive,inactive,inactive,inactive,inactive,inactive,inactive,inactive,–,inactive,inactive,–,inactive,inactive,inactive,inactive,inactive,inactive
CCc1nc(N)nc(N)c1-c1ccc(Cl)cc1,–,inactive,–,–,–,inactive,0.0501 µM (active),0.0501 µM (active),0.019 µM (active),11.2 µM (active),–,inactive,inactive,inactive,inactive,inactive,inactive,inactive,inactive,–
CNC[C@H](O)c1ccc(O)c(O)c1,–,inactive,inactive,inactive,inactive,inactive,inactive,inactive,inactive,inactive,inactive,inactive,inactive,inactive,inactive,inactive,inactive,inactive,inactive,inactive
Cc1cc(C2CCCCC2)n(O)c(=O)c1,–,–,–,–,–,inactive,–,3.55 µM (active),6.42 µM (active),–,3.55 µM (active),–,–,3.16 µM (active),–,–,3.16 µM (active),inactive,–,–
CN1CCC(=C2c3ccccc3CCc3sccc32)CC1,–,–,4.78 µM (active),4.26 µM (active),–,5.01 µM (active),inactive,inactive,6.01 µM (active),–,8.91 µM (active),–,–,–,–,–,–,8.91 µM (active),–,–
CC1=C(C)C(=O)C(C(CCCCCC(=O)O)c2ccccc2)=C(C)C1=O (stereo not given),inactive,inactive,–,–,–,inactive,inactive,inactive,–,inactive,inactive,inactive,–,inactive,inactive,inactive,inactive,inactive,–,–
O=c1oc2cc(O)ccc2s1,inactive,inactive,–,–,inactive,inactive,inactive,inactive,–,inactive,–,inactive,inactive,inactive,inactive,inactive,inactive,inactive,inactive,inactive
COCCCOc1ccnc(CS(=O)c2nc3ccccc3[nH]2)c1C (stereo not given),inactive,inactive,–,–,inactive,–,inactive,inactive,inactive,inactive,–,inactive,inactive,–,inactive,–,inactive,inactive,inactive,19 µM (active)

Structure (SMILES),Potency (CP335),Potency (DFO2036),Potency (DIV14),Potency (DIV17),Potency (DIV30),Potency (Dd2),Potency (ECU),Potency (FAB9),Potency (GB4),Potency (HB3),Potency (ICS),Potency (JCK),Potency (N140),Potency (P93_24),Potency (P94_40),Potency (PAD),Potency (PC15),Potency (PC49),Potency (SC27B),Potency (PC26)
CC[C@]1(O)C[C@H]2CN(CCc3c([nH]c4ccccc34)[C@@](C(=O)OC)(c3cc4c(cc3OC)N(C=O)[C@H]3[C@@](O)(C(=O)OC)[C@H](OC(C)=O)[C@]5(CC)C=CCN6CC[C@]43[C@@H]65)C2)C1,–,1.78 µM (active),–,–,3.38 µM (active),0.199 µM (active),–,–,–,0.447 µM (active),0.1 µM (active),–,3.55 µM (active),–,3.16 µM (active),–,inactive,inactive,1.58 µM (active),–
Nc1nc(Cl)nc2c1ncn2[C@H]1C[C@H](O)[C@@H](CO)O1,–,inactive,–,–,–,inactive,inactive,inactive,–,inactive,inactive,inactive,inactive,inactive,inactive,inactive,inactive,inactive,inactive,–
O=C1CCc2ccc(OCCCCN3CCN(c4cccc(Cl)c4Cl)CC3)cc2N1,–,–,inactive,inactive,inactive,–,–,inactive,inactive,–,11.2 µM (active),inactive,–,10 µM (active),–,–,–,inactive,–,inactive
CCCCN(CCCC)CCC(O)c1cc2c(Cl)cc(Cl)cc2c2cc(C(F)(F)F)ccc12 (stereo not given),0.0081 µM (active),0.0089 µM (active),–,–,0.0102 µM (active),0.0028 µM (active),0.0079 µM (active),0.0112 µM (active),–,0.0063 µM (active),0.0006 µM (active),10 µM (active),0.0032 µM (active),0.0056 µM (active),0.0032 µM (active),0.0045 µM (active),0.0089 µM (active),–,0.0126 µM (active),0.0102 µM (active)
NNc1nncc2ccccc12,–,–,6.42 µM (active),5.1 µM (active),–,3.98 µM (active),–,–,–,3.98 µM (active),1.41 µM (active),–,–,3.98 µM (active),3.55 µM (active),–,–,inactive,–,–
CCCCC(CC)COC(=O)C(C#N)=C(c1ccccc1)c1ccccc1 (stereo not given),–,–,inactive,inactive,inactive,–,8.91 µM (active),inactive,–,–,–,inactive,inactive,–,–,inactive,–,inactive,8.91 µM (active),inactive
N=C(N)c1ccc2cc(OC(=O)c3ccc(N=C(N)N)cc3)ccc2c1,–,–,7.57 µM (active),–,–,–,–,–,5.36 µM (active),–,7.08 µM (active),inactive,–,–,–,inactive,–,–,–,–
O=C1c2ccccc2-c2n[nH]c3cccc1c23,–,inactive,inactive,inactive,inactive,inactive,inactive,inactive,–,inactive,–,inactive,inactive,inactive,inactive,inactive,inactive,inactive,inactive,–
CCCCCCCCOc1ccccc1C(=O)Nc1ccc(C(=O)OCC[N+](C)(CC)CC)cc1,6.01 µM (active),8.91 µM (active),–,–,–,–,10 µM (active),inactive,12 µM (active),–,8.91 µM (active),–,–,12.6 µM (active),–,–,–,–,–,–
Cc1ccc(NC(=O)c2ccc(CN3CCN(C)CC3)cc2)cc1Nc1nccc(-c2cccnc2)n1,–,–,15.1 µM (active),15.1 µM (active),12 µM (active),10 µM (active),8.91 µM (active),–,15.1 µM (active),–,11.2 µM (active),–,8.91 µM (active),10 µM (active),11.2 µM (active),10 µM (active),–,–,–,15.1 µM (active)
CCN(CCO)CCCC(C)Nc1ccnc2cc(Cl)ccc12 (stereo not given),inactive,inactive,–,inactive,inactive,inactive,–,1.41 µM (active),–,1 µM (active),inactive,inactive,inactive,inactive,inactive,inactive,–,inactive,inactive,inactive
O=C(O)c1cn(-c2ccc(F)cc2)c2cc(N3CCNCC3)c(F)cc2c1=O,–,–,–,inactive,inactive,–,inactive,inactive,–,inactive,–,inactive,inactive,–,–,inactive,inactive,inactive,inactive,inactive
O=C(OC1C[C@H]2CC[C@@H](C1)[N+]21CCCC1)C(O)(c1ccccc1)c1ccccc1 (stereo not given in full),4.26 µM (active),–,–,–,4.78 µM (active),0.0891 µM (active),5.01 µM (active),–,4.26 µM (active),–,–,inactive,–,2.24 µM (active),4.47 µM (active),–,inactive,inactive,–,–
C=C(c1ccc(C(=O)O)cc1)c1cc2c(cc1C)C(C)(C)CCC2(C)C,–,inactive,–,inactive,inactive,–,inactive,inactive,inactive,–,8.91 µM (active),inactive,inactive,inactive,inactive,inactive,inactive,inactive,inactive,inactive
Cc1cc(=O)oc2cc(O)ccc12,–,–,inactive,inactive,inactive,–,–,inactive,inactive,–,–,2 µM (active),–,inactive,inactive,inactive,1.12 µM (active),–,–,–
